According to PubChem BioAssay (NCI):
This is part of a sample that, as a whole, favours compounds with a hit. Of some 79,000 tested, about 15% had one in any assay. Rule as the data show it: active = growth inhibition above about 70%; inactive = the rest. Where a SMILES comes first, the peptide text is derived from it. Bridges are numbered along the chain shown (N, C = ends). The star is where a group is joined. Cbz = O=C(OCc1ccccc1)*; OBn = c1ccc(CO*)cc1

Key:
[1] = NCI Yeast Anticancer Drug Screen. Data for the rad50 strain (AID 155);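 also: 0% = growth of vehicle-only cultures of the same strain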; settings: S. cerevisiae rad50 strain growth inhibition; at 50.0 µM; active compounds read high
Procedure, shortened: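 Growth of the mutant yeast was measured after compound exposure and referenced to vehicle-treated cultures.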

[2] = NCI Yeast Anticancer Drug Screen. Data for the mec2-1 strain (AID 157); settings: S. cerevisiae mec2-1 strain, at 50.0 µM, active compounds read high
Procedure, shortened: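 Cells of the genetically defined mec2-1 yeast strain are incubated with test compound. Inhibition of growth is calculated against vehicle-treated controls.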

[3] = NCI Yeast Anticancer Drug Screen. Data for the sgs1 mgt1 strain (AID 161);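 also: 0% = growth of cultures given vehicle only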; settings: S. cerevisiae sgs1 mgt1 strain, at 50.0 µM, active compounds read high
Procedure, shortened: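 Genetically altered yeast, compound exposure, growth inhibition relative to vehicle.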

[4] = NCI Yeast Anticancer Drug Screen. Data for the cln2 rad14 strain (AID 165);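 also: 0% = growth equal to vehicle treated cultures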; settings: S. cerevisiae cln2 rad14 strain, at 50.0 µM, active compounds read high
Procedure, shortened: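 The screen exposed genetically defined yeast (cln2 rad14) to test compounds and scored growth inhibition relative to vehicle-treated controls.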

[5] = NCI Yeast Anticancer Drug Screen. Data for the bub3 strain (AID 167); settings: S. cerevisiae bub3 mutant strain, at 50.0 µM, active compounds read high
Procedure, shortened: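 Whole-cell yeast assay. The mutant strain was incubated with compounds, and growth inhibition was determined by comparison with vehicle-treated cells.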

[6] = NCI Yeast Anticancer Drug Screen. Data for the mlh1 rad18 strain (AID 175); settings: S. cerevisiae mlh1 rad18 strain growth inhibition; at 50.0 µM; active compounds read high
Procedure, shortened: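 Compound-treated yeast growth, normalised to vehicle controls. Strain bears defined DNA repair mutations.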

Measured: growth inhibition

CN(C)C(=S)/N=c1\ss/c(=N\C(=S)N(C)C)n1C1CCCCC1
inactive: [1] 15% | [2] 9.35% | [3] 13.4% | [4] -23.1% | [5] -18.6% | [6] 22.2%

COc1cc2ccccc2cc1CO
inactive: [1] -4.15% | [2] -4.2% | [3] -3.8% | [4] -16.1% | [5] -22.8% | [6] -0.45%

COc1cc(C2(C)SCCCS2)cc(OC)c1OC
inactive: [1] -10.9% | [2] -8.1% | [3] -4.05% | [4] 0.2% | [5] 25.8% | [6] -15.3%

Cc1cc(=O)oc2nc(-c3ccccc3)[nH]c(=O)c12
inactive: [1] 0.3% | [2] -10.2% | [3] 3.2% | [4] -5.4% | [5] -7.15% | [6] 18.3%

Cc1cccc2c1sc1c(C)cc(C(=O)CCC(=O)O)cc12
inactive: [1] 9% | [2] 11.2% | [3] 5.3% | [4] 3.4% | [5] 20.4% | [6] 25.4%

O=C(Oc1ccc(C(=O)c2ccc(C(=O)c3ccc(OC(=O)c4cccc(Br)c4)cc3)cc2)cc1)c1cccc(Br)c1
inactive: [1] 11.2% | [2] 7.15% | [3] -10.7% | [4] -2.35% | [5] 2.65% | [6] 2.15%

CCOC(=O)c1nc2ccccc2nc1NCc1ccc(OC)cc1
inactive: [1] -6.5% | [2] -6.45% | [3] -30.4% | [4] 6.55% | [5] -22.4% | [6] 3.4%

NC(=O)c1[nH]c(COCCO)nc1N
inactive: [1] -20.4% | [2] -10.4% | [3] 14% | [4] -14.9% | [5] 7.05% | [6] 22.4%

CN(C)C(=O)c1cccnc1
inactive: [1] 0.25% | [2] -4.25% | [3] -4.8% | [4] 27.1% | [5] -18.2% | [6] -2.35%

COC(=O)C1CCC(=O)NCCCCC(NC(=O)C(CC(=O)OCc2ccccc2)NC(=O)OCc2ccccc2)C(=O)N1 (stereo not drawn) (Cbz-Asp(OBn)-Lys-Glu-OMe; lactam 2-3; configuration not given here)
inactive: [1] -2% | [2] 3.95% | [3] 23.3% | [4] 11.8% | [5] 28.4% | [6] -23.7%

CN(C)CCCOC(=O)C(O)(Cc1ccccc1)C1CC1 (stereo not given)
inactive: [1] 10.7% | [2] 15.4% | [3] 6.25% | [4] 5.35% | [5] 28.6% | [6] 15.1%

Clc1ccc2ccccc2n1
inactive: [1] 15.1% | [2] -1.65% | [3] -6.4% | [4] -23.1% | [5] 9.8% | [6] -8.15%

C#C/C=C/CC(OC(C)=O)C1C/C=C\CC(Br)C(CC)O1 (stereo not given)
inactive: [1] 31.1% | [2] 16.5% | [3] 46% | [4] 36.1% | [5] 49% | [6] 45.3%

Cc1ccc([N+](=O)[O-])cc1NC(=O)C(=O)Cc1nc2ccc(C(=O)c3ccccc3)cc2[nH]c1=O
inactive: [1] -4.7% | [2] -20.7% | [3] -9.05% | [4] 11.6% | [5] 10.3% | [6] -5.7%

NC1CC(=O)c2sccc21 (stereo not given)
inactive: [1] 9.8% | [2] 2.15% | [3] 16.8% | [4] 9.2% | [5] 17.8% | [6] 1.25%

O=S(=O)(O)c1cccc2cccc(Nc3ccccc3)c12
inactive: [1] -0.5% | [2] 0.35% | [3] 8.85% | [4] -33.1% | [5] -14.8% | [6] 25.4%

COC(=O)C1C2C=CC(O2)C1C(=O)OC (stereo not given)
inactive: [1] -2.15% | [2] -1.75% | [3] -9.75% | [4] -51.6% | [5] 14.1% | [6] -7.45%

OC(c1cc(C(F)(F)F)nc2c(Cl)cc(Cl)cc12)C1CCCCN1 (stereo not given)
inactive: [1] 7.2% | [2] -22.4% | [3] -5% | [4] -3.4% | [5] 8.75% | [6] 22.9%

N#CC(C#N)c1c(F)c(F)c(C(F)(F)F)c(F)c1F
inactive: [1] 10.4% | [2] -4.6% | [3] 34.9% | [4] -8.95% | [5] -9.9% | [6] -0.65%

C=C1CCc2ccccc2C1=O
inactive: [1] 23.4% | [2] -4% | [3] 4.25% | [4] -5.55% | [5] 7.15% | [6] 13.6%
